Data: PubChem BioAssay (NCI)
About 83,000 compounds went through this panel and 20% of them were active in at least one assay; those are over-represented in the sample as a whole.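 The endpoint reported here, percent growth, reads 100 for growth as untreated, 0 for no net growth and -100 for all cells dead.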 Unmarked numbers belong to inactive results. Calls of active or inactive are those of the source. How the source made its calls: active means growth percent below 10; inactive means the rest.

These compounds were tested on BT-549 breast (assay: NCI-60 one-dose screen, 48 h (100 = growth as untreated, 0 = no growth, -100 = all killed)). Conditions: 10 µM unless noted.
O=C(CCCCCCCCC(=O)Nc1cccc(C2=NCCN2)c1)Nc1cccc(C2=NCCN2)c1 was tested, and the growth was 92.2%. C[C@]12CC[C@@H]3c4ccc(O)cc4CC[C@H]3[C@@H]1C[C@H](O)C2 was tested, and the growth was 79.1%. With CCCCCCCCCCCCCC1=NCC[N+]1(CCO)Cc1ccccc1 (configuration not stated) the growth was -50.7% (active). O=C1[C@@H](OS(=O)(=O)CC(F)(F)F)[C@H](c2ccc(F)cn2)N1c1cc2c3ccccc3ccc2c2ccccc12 was tested, and the growth was 66.2%. With Cc1cc(O)cc(O)c1N=NC1=NCCS1 the growth was 93.9%. In the case of CCN(CC)CC#CCOC(=O)[C@]1(C)CCC[C@]2(C)[C@H]3C[C@H]4C(C(C)C)=C[C@]3(CC[C@H]21)[C@@H]1C(=O)CCC(=O)[C@@H]14, the growth is reported as 63.7%. Work on CC(=O)OCC1OC(OC2C(COC(C)=O)OC(OCCC[S-])C(OC(C)=O)C2OC(C)=O)C(OC(C)=O)C(OC(C)=O)C1OC(C)=O.[Au+].c1ccc(CN2[CH-]N(Cc3ccccc3)C(c3ccccc3)=C2c2ccccc2)cc1 (configuration not stated) yielded a growth of 25.3%. With COc1cc(-c2cn(-c3ccc(Cl)c(Cl)c3)c(=O)[nH]2)cc(OC)c1OC the growth was 102%. With NC(=O)c1ccc2nc3c(n2c1)C(=O)C(=O)c1ccccc1-3 the growth was -94.3% (active). Work on Nc1c(C(=O)Nc2ccccn2)sc2nc3c(cc12)CCCCCC3 yielded a growth of 31%. COc1cccc(NC(=O)Nc2ccc(Oc3ncnc4[nH]c(C)c(C)c34)cc2)c1 gave a growth of 99.6%. CC(=O)Oc1c2c(nc3c1c1ccccc1n3Cc1ccccc1)-c1ccccc1C2 gave a growth of 104%. Compound CCOC(=O)C(=Cc1c(-c2ccccc2)[nH]c2ccccc12)C(=O)OCC has a growth of 67.1%. CCOC(=O)c1c(C)nc2c(c1N)/C(=C/c1cccs1)C(=O)N2c1ccc(OC)cc1 was tested, and the growth was 45.9%. Cc1ccccc1NC(=O)c1sc2nc(C)c(C(C)O)cc2c1N (configuration not stated) showed a growth of 57.8%. C#CCN1C(=O)c2ccccc2N(CC#C)C12CCN(Cc1cn(CC(=O)Nc3ccccc3C(N)=O)nn1)CC2 gave a growth of 72.4%. For O=c1nc(-c2ccccc2)c2cc(-c3ccc(N4CCCC4)nc3)ccc2[nH]1, the growth was 64%. For CC(=O)ON1CCCC(P(=O)(OCOC(=O)C(C)(C)C)OCOC(=O)C(C)(C)C)C1=O (configuration not stated), the growth was -1.15% (active). O=S(=O)(O)c1ccc(N=NSc2ccc3ccccc3c2)cc1 was tested, and the growth was 94%. For Cc1cccc(C)c1NCc1nnc(-c2ccco2)o1, the growth was 99%. In the case of CC1(C)Cc2c(Br)c(Br)c(Br)c(OCC(O)CN3CCOCC3)c2O1 (configuration not stated), the growth is reported as 78%. S=c1ssnc1-c1cc2ccccc2o1 gave a growth of 103%. In the case of CCCCCCCc1n(Cc2ccc3ccccc3c2)c2ccccc2[n+]1Cc1ccc2ccccc2c1, the growth is reported as -86.6% (active). For Oc1c(CCl)cc(Cl)cc1Cc1cc(Cl)cc(Cc2cc(Cl)cc(CCl)c2O)c1O, the growth was 23.9%. Cc1cnc(SCc2ccc(Cl)cc2Cl)nc1Nc1ccc(Cl)c(Cl)c1 was tested, and the growth was 101%. O=C(C[n+]1cccc2cc(Cl)ccc21)c1ccc2c(c1)CCCC2 was tested, and the growth was 22.2%. COc1ccc(/C=C(/C(=O)N2CCN(Cc3ccccc3)CC2)c2cc(OC)c(OC)c(OC)c2)cc1O was tested, and the growth was 77.2%. For NC(=O)CN1C(=O)c2ccccc2C1=O, the growth was 86.6%. For O=C(Nc1nc2ccc(C(F)(F)F)cc2s1)c1cc(Cl)ccc1O, the growth was -8.57% (active). With C[C@@H]1C(=O)[C@@H]2C[C@@H](O)[C@@H](O)C[C@]2(C)[C@H]2CC[C@@]3(C)C(=C12)CC[C@@H]3[C@@](C)(O)[C@H](O)CCC(C)(C)O the growth was 102%. Work on O=c1[nH]c(-c2cccc(F)c2)cc2cc(F)ccc12 yielded a growth of 66.5%. Compound COCCOC(=O)COc1ccc(OC)cc1 has a growth of 103%. With C=C(C)[C@@H]1CC[C@]2(C(=O)N3CCN(C)CC3)CC[C@]3(C)[C@H](CC[C@@H]4[C@@]5(C)C/C(=C/c6ccco6)C(=O)C(C)(C)[C@@H]5CC[C@]43C)[C@@H]12 the growth was 79.5%. Work on N#CCNc1ccc(C(=O)O)cc1 yielded a growth of 106%. For OCCNc1nc(NCCO)nc(Nc2ccc(C3=NN(c4cc(Cl)cc(Cl)c4)C(c4ccc(Cl)cc4)C3)cc2)n1 (configuration not stated), the growth was 52.1%. Compound C=C1C(=O)O[C@H]2[C@H]1CC/C(COC(=O)NCc1nc3ccccc3[nH]1)=C\CC[C@@]1(C)O[C@@H]21 has a growth of 86.7%. Compound Cc1cccc(C)c1NCc1nnc(-c2ccc(O)cc2)o1 has a growth of 97.1%.
